High-throughput results: PubChem, several laboratories
EBI2 block – EBI2 (human) antagonism; P32249; EBI2 beta-arrestin recruitment, luminescence, 7a,25-OHC stimulated; inhibition, % at 5 µM; hit rate 0.81% among 360,000; AID 651636; in the data active means inhibition above about 38%;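 further: enzyme fragment complementation signal reports receptor beta-arrestin coupling in cells; 0% = agonist plus DMSO wells and 100% = wells without agonist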
SENP8 block-1 – blocks human SENP8 cleavage of Nedd8 substrate; hit rate 0.64% among 360,000; recombinant SENP8, Nedd8 substrate fluorescence; inhibition, % at 20 µM; AID 602440; Q96LD8; in the data active means inhibition mostly above about 40%, no sharp cut-off; inactive means mostly below about 27%
AHR activator – human AHR activation; P35869; AHR-responsive luciferase reporter cells, luminescence; activation, % at 5 µM; hit rate 2.5% among 320,000; AID 2796; in the data active means activation above about 47%;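 further: 0% = vehicle wells and 100% = reference agonist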
SENP6 inh – SENP6 protease inhibition; inhibition, % at 10 µM; AID 2599; Recombinant SENP6 catalytic domain, aminoluciferin luminescence; hit rate 1.8% among 330,000;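 active means inhibition above about 50% at the single tested dose, limit read from the data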;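 further: plate controls were DMSO wells with enzyme for no effect and DMSO wells lacking enzyme for full effect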
Target sequence (Q9GZR1 628-1112 limits assumed): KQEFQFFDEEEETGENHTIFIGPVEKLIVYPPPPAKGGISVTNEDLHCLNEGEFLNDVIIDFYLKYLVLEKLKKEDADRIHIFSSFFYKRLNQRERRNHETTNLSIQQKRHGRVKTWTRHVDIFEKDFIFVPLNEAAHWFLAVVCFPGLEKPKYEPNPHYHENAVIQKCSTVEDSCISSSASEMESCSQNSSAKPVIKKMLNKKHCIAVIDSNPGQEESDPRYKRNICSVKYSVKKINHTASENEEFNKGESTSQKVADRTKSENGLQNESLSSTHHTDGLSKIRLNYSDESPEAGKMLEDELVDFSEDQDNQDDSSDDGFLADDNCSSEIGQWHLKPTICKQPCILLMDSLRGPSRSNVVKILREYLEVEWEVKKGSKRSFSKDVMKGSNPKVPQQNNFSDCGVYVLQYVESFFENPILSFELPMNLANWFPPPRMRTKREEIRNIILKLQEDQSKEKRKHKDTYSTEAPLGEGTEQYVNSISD
SENP8 block-2 – blocks the human protease SENP8; Q96LD8; hit rate 1.2% among 330,000; inhibition, % at 10 µM; purified SENP8, Z-RLRGG-aminoluciferin cleavage, luminescence; in the data active means inhibition above about 50%
SENP7 block – blocks the human protease SENP7; recombinant SENP7, Z-RLRGG-aminoluciferin luminescence, 40 min; inhibition, % at 5 µM; hit rate 1.5% among 330,000;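 active means inhibition above about 50% at the single test dose, limit read from the data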;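 further: plate controls were DMSO with enzyme for no effect and no enzyme buffer wells for full effect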
SENP8 confirm – human SENP8 inhibition, confirmed; Recombinant SENP8, Z-RLRGG-aminoluciferin luminescence, 60 min; shares compounds with SENP7 block; inhibition, % at 12.5 µM; hit rate 40% among 6,200;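 active means mean inhibition across replicates above about 50%, limit read from the data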
SENP6 confirm – human SENP6 inhibition, confirmed | shares compounds with SENP7 block | recombinant SENP6, Z-RLRGG-aminoluciferin luminescence | inhibition, % at 12.5 µM | hit rate 58% among 6,200 | AID 488915
SENP7 confirm – confirmation of human SENP7 protease inhibitors. shares compounds with SENP7 block. AID 488917. inhibition, % at 12.5 µM. recombinant SENP7, Z-RLRGG-aminoluciferin luminescence, 40 min. hit rate 69% among 6,200
Casp3 select – selectivity test for SENP inhibitors: human caspase-3 inhibition; shares compounds with SENP7 block; purified caspase-3, Z-DEVD-aminoluciferin luminescence, 60 min; inhibition, % at 12.5 µM; hit rate 60% among 6,200; AID 488918;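 active means mean inhibition above about 50%, limit read from the data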;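 further: plate controls were enzyme with DMSO for no effect and wells without caspase-3 for full effect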
Target sequence (P42574 28-227 limits assumed): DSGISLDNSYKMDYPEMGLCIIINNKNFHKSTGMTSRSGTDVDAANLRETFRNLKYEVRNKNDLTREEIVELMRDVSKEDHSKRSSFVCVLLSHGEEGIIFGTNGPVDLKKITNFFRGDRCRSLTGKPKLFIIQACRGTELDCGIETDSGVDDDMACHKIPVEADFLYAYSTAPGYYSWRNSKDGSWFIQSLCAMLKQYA
Luc interf – luminescence interference (SENP counter-screen) | hit rate 39% among 6,200 | AID 488919 | Pre-incubated SENP8/Z-RLRGG-aminoluciferin, luciferase luminescence interference | shares compounds with SENP7 block | inhibition, % at 12.5 µM;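 active means mean inhibition above about 50% when retested at one dose, limit read from the data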;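 further: plate controls were DMSO wells with completed reaction for no effect and substrate without enzyme for full effect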
* hit, by the source's call; i = inactive; / = no result given. Most compounds without a hit are left out; they make up all but 5% or so of the library.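 How the source made its calls, unless noted: active means mean inhibition above about 50% in the one-dose retest (limit read from the data); inactive means the rest.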

SMILES | EBI2 block | SENP8 block-1 | AHR activator | SENP6 inh | SENP8 block-2 | SENP7 block | SENP8 confirm | SENP6 confirm | SENP7 confirm | Casp3 select | Luc interf
COc1oc(-c2ccccc2)nc1C(F)(F)F | -1 | -2 | 1 | 7 | 2 | 71* | -18 | -6 | -9 | 5 | -4
Cc1ccc(NC(=O)C2CCN(c3ncnc4c3nc3n4CCCCC3)CC2)nc1 | 0 | -17 | 2 | 11 | 3 | 0 | / | / | / | / | /
Cc1ccc(C(=O)c2c3ccc([N+](=O)[O-])cc3[n+]([O-])n2CCC(N)=O)cc1 | / | / | 4 | 5 | 1 | -2 | / | / | / | / | /
COc1ccc(Cc2c(C3CCCCC3)nc3c(C)cc(Br)cn23)c(C)c1 | 11 | -17 | / | / | / | / | / | / | / | / | /
COc1ccc(C(=O)Nc2ccc3nc(C)sc3c2)cc1OC | -3 | 0 | 15 | -7 | 42 | 73* | 57* | 57* | 87* | 80* | 71*
Cc1cccc(-n2c(=O)[nH]c3c(C(N)=O)nc(CC(C)C)nc32)c1 | -6 | -427 | 30 | -5 | -7 | -7 | / | / | / | / | /
Cc1cc(NC(=O)c2ccc3c(c2)OCO3)ccc1NC(=O)c1ccccc1 | 4 | 7 | -6 | 85* | 61* | 92* | -25 | 32 | 30 | 7 | -3
COc1ccc(/C=N/NS(=O)(=O)c2ccc(F)cc2)cc1CN1CCSCC1 | 0 | 7 | -2 | -12 | -1 | 1 | / | / | / | / | /
CSc1nc(N(C)C)c2ccccc2n1 | 10 | 6 | -2 | -23 | -3 | -10 | / | / | / | / | /
CC1=NN(C(N)=S)C(=O)C1N=Nc1ccc([N+](=O)[O-])cc1 (configuration not stated) | 7 | 26 | 0 | 90* | 87* | 89* | 26 | 5 | -3 | -4 | -8
N#C/C(=C\c1ccc([N+](=O)[O-])cc1)c1nc(C2CC2)cs1 | 0 | -80 | 10 | 12 | -7 | 1 | / | / | / | / | /
Cc1ccc(N=Cc2c(O)c3ccccc3oc2=O)c(C)c1 | 6 | -152 | 3 | 42 | 46 | 86* | 53* | 52* | 35 | 44 | 2
O=C(CNC(=O)c1ccccc1Cl)N/N=C/c1ccc([N+](=O)[O-])s1 | -9 | 28 | 7 | 70* | 9 | 13 | 18 | 37 | 1 | 2 | -2
Cc1ccc(-c2ccnc3nc(-n4cccc4)nn23)o1 | 4 | -392 | 15 | -1 | 6 | 5 | / | / | / | / | /
O=C(Nc1ccc(Br)cc1)c1cc2ccccn2n1 | -1 | 37 | 57* | -8 | 71* | 64* | 35 | 36 | 88* | 65* | 44
Cc1csc(NC(=O)c2ccccc2O)n1 | 3 | -399 | 15 | 10 | -3 | 6 | / | / | / | / | /
Cc1ccc(C(=O)COC(=O)c2cccs2)cc1 | 0 | 11 | 3 | 94* | 87* | 94* | 93* | 92* | 99* | 92* | 88*
O=[N+]([O-])c1ccc(N/N=C/c2cccc(O)c2O)cc1 | 20 | -57 | 3 | 78* | 59* | 39 | 39 | 46 | 84* | 37 | 68*
Cc1c(Cl)cccc1NC(=O)c1cccc(OC(F)F)c1 | -2 | 8 | 20 | -9 | -1 | 3 | / | / | / | / | /
CC(=O)c1ccc(NC(=O)CSc2nnc(NC(=O)c3ccco3)s2)cc1 | 3 | -23 | 1 | 55* | 55* | 47 | 9 | 10 | 15 | 13 | 7
CCc1cc(=O)oc2cc(C)cc(OC(C)C(=O)NCc3ccccn3)c12 (configuration not stated) | -2 | -237 | 3 | -12 | 6 | -4 | / | / | / | / | /
COc1ccc(OC)c(NC(=O)C(=O)N/N=C/c2ccccc2[N+](=O)[O-])c1 | -8 | 16 | 22 | -7 | -4 | 92* | 7 | 8 | 7 | 4 | 3
O=C(c1cccs1)c1ccc(-c2cccs2)s1 | -47 | -376 | 0 | 95* | 94* | 94* | 65* | 96* | 97* | 86* | 42
O=C(O)c1ccccc1CSc1nc2ccccc2o1 | -10 | 15 | 18 | 85* | 57* | 62* | 77* | 75* | 91* | 90* | 81*
COc1ccc2oc(C(=O)Nc3nc4ccccc4[nH]3)c(C)c2c1 | 16 | -305 | 6 | 78* | 58* | 93* | 26 | 29 | 95* | 84* | 58*
SMILES | EBI2 block | SENP8 block-1 | AHR activator | SENP6 inh | SENP8 block-2 | SENP7 block | SENP8 confirm | SENP6 confirm | SENP7 confirm | Casp3 select | Luc interf
Cc1ccc(C2=Nc3ccccc3N=C(C(Cl)Cl)C2)cc1 | 10 | -65 | 22 | 84* | 69* | 58* | 38 | 37 | 72* | 86* | 80*
COc1ccc(/C=C/C(=O)NC(=S)N2CCN(C)CC2)cc1 | 4 | -3 | 2 | 3 | 3 | 1 | / | / | / | / | /
CCc1nc(C)cn1S(=O)(=O)c1ccc(Br)cc1 | 1 | -2 | / | -3 | 9 | -4 | / | / | / | / | /
O=C1C=C(N(CCO)Cc2ccccc2)c2ccccc2C1=O | -15 | -420 | / | / | / | / | / | / | / | / | /
Oc1ccc(/C=C/c2ccc3cccc(O)c3n2)cc1Br | -9 | -107 | 17 | 97* | 92* | 88* | 98* | 98* | 102* | 84* | 94*
CCOC(=O)[C@]12CCCC=C1N(Cc1ccc3c(c1)OCO3)C(=O)[C@H](CC(=O)NCCc1ccccc1OC)C2 | 2 | 10 | / | / | / | / | / | / | / | / | /
NS(=O)(=O)c1ccc(N=Nc2c(O)ccc3ccccc23)cc1 | -1 | 18 | 4 | 10 | 0 | 3 | / | / | / | / | /
COc1ccc(C(=O)N/N=C/c2ccc(OC)c(COc3ccc(F)cc3)c2)cc1 | 21 | -80 | 6 | -6 | -6 | 12 | / | / | / | / | /
COc1cc(OC)cc(C(=O)Nc2nc3ccc(S(C)(=O)=O)cc3s2)c1 | 0 | -175 | 49* | 86* | 91* | 98* | 93* | 96* | 101* | 96* | 92*
COc1ccc(CC(=O)NC(C)c2nnc(SCC(=O)c3ccc(OC)cc3)n2C)cc1 (configuration not stated) | -1 | 3 | 2 | 5 | 8 | 7 | / | / | / | / | /
COc1cccc(C(=O)O/N=C(\N)c2ccccn2)c1OC | 0 | 17 | 27 | 76* | 59* | 73* | 69* | 68* | 92* | 92* | 79*
CC1CC(CC(=O)NNc2nc(-c3ccccc3)cs2)C(=O)O1 (configuration not stated) | 0 | 2 | 3 | -5 | -8 | 1 | / | / | / | / | /
COc1ccccc1/C=C/C=N/Nc1cccc(C(=O)O)c1 | -5 | -167 | 1 | 98* | 95* | 87* | 99* | 100* | 102* | 80* | 98*
CC(C)n1c(=O)c2ccccc2n1CC(=O)N1CCOCC1 | 2 | -395 | / | / | / | / | / | / | / | / | /
